The full ranking holds about 1,800 sequences; the median of “median log2 fold change of GCK-ALFA target abundance (FLAG IP / Myc IP barcode read proportion)” is about 0.14, and the lowest 2% start at about -0.84. The sample as a whole holds a higher share of the lowest values than the screen did.
T1: TRAF2, Q12933
T1 chain: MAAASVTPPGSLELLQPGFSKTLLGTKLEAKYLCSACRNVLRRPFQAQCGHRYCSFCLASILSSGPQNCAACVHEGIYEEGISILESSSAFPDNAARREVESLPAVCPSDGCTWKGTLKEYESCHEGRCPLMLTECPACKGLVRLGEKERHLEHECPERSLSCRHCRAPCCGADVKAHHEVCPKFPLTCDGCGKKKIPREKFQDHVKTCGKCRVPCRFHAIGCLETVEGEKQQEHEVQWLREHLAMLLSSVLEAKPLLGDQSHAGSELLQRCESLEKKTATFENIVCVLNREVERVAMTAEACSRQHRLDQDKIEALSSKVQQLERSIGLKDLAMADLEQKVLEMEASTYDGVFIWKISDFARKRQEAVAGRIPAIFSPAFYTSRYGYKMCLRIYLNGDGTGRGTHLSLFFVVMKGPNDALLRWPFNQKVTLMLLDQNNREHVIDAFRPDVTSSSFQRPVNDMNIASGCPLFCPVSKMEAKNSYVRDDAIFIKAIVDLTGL

B1: traf2_out_3_89_2284 (protein)
chain: SHHMEALIEEARKIAEAYAKGFRKSLTFVAKQMVAEGHSLETLEGVANAAKTALVEEFRESLKERGLDEETIKEIVEELRKKLDEIVKEVIAEAKKARAA
B2: traf2_out_6_156_2424 (protein)
chain: MLEKIIKEAEEKIKKEIKKLAEASEEKKIKYISDIAGAVYKALQKMREAGASVEEIKEAIERLKKVAEKEAKKAGLDKDTRDLLLASINAVGEVALREAK
B3: traf2_out_1_158_908 (protein)
chain: STDVSTLHAVATSIAEVYAEEAKERGLEKAAELLKKLKKEIEKLYEANKDASLEEMAAKVLELIKKFEEESKSFDPETREFVEIAFRQIRSGILQVVKLA
B4: traf2_out_5_63_2366 (protein)
chain: SAAEEERRRLREEARLIEAAIRAVIDGREEEARRLLAEAEARGIDWRTVALYFRGMARALRLQNEPQEKIERMERAAEEARARAEAAAAAAAAAAAAAAA
B5: traf2_out_20_38_2025 (protein)
chain: SEEEEEEKKLEELIKVANDAYDAATAEIAALKAEGKSVEEIAEWAKEKIKEILDKVGLEEEKEELIADVDRVLDSPDALTLIARILARAVAKAKQKELQE
B6: traf2_out_20_3_2078 (protein)
chain: SELEAELERELDRALALLRQAAARADPETAARLDALIARLRASRELSIEDRLVAISAVRREVRALAEEARAAGRADLAALLDAAADALNRAAQLAYEILE
B7: traf2_out_17_178_1662 (protein)
chain: SKEEERKKISELTDELIDLAEDAAERMLELAEKEGDVSEEELEELREARRRGSATDVLALGERLIPKLKNSEELGALLEEFKARYRELSKEIAEAYERYE
B8: traf2_out_1_27_1014 (protein)
chain: SDEELTKLIKETDKKIAEVSLEEAKKVVKEALKEAAKLGPEDAMVLANTLIASQLDEERLKAIAEAAVEAFKELGFPEEDIERLKRIAESVLKLNKKVLA
B9: traf2_out_11_104_655 (protein)
chain: LTREQAREFNDFAMEARDRAREIAEAVAAELEARGHTEEAARVRALLNDPGAGISSFRNLLEELKPRLDAESRKVADAAIEELRRLQREVSEKLNELLAK
B10: traf2_out_20_3_2147 (protein)
chain: EELERELAEELERAKALLAEAAALADPETAARLEALRERLEASRALSPSDQLVVVSEVRREVRLLAQEARAAGDEELAALLEEAAAALNRAANLLMRIIE
B11: traf2_out_13_95_1174 (protein)
chain: EEEKTKKEREIASEAYDEREEVMTAYKEAVVALLGDPAAAALMDEVVRNMNEFTLEHATAQLVAAHPEKAAELQALRDEALAKMKEINKKYTEKLNEIEK
B12: traf2_out_14_149_1247 (protein)
chain: SHMAETLRAAAELNERIAKALEEILKLLEAGKLEEAKAALEAAIKEAEALGEELGVTTSGIFEMEHILKLLKEDPEEAKKAVKEAAERARDAAEVLRSIA
B13: traf2_out_17_162_1536 (protein)
chain: SPEDERLAELQKRLEELEKKLEELEKKLKNIEKLSKEELTDLLVEASELRREARELAEELRELAEKTGSPEAEELRERAEELAEKLQRIANEIYKELEKK
B14: traf2_out_17_178_1708 (protein)
chain: TKEEARKRISEATDEMIDLAEEAAARLLEIAEREGSLSPEELAALRRARRLGSARTTIALMERAIPRLRSAEEVRALLEELKARYRELSKEIAEALEKYE
B15: traf2_out_5_192_2336 (protein)
chain: SAEEEARERRLRERAEEILREAEERAKKISERTGLDYATVLATLAFSRVVARAESAEEARLMLDYIVEMITARDPSWAPIAEGEKAAALRAIDAIEAAEP
B16: traf2_out_20_38_2023 (protein)
chain: SMEEEEEEKLKELVEVANKAYDEYSAKFAKWKAEGKTVEEIAEEVKKEIRELLSKAGLEEEAEILIEDVDLALKSPNAERLLIRTLARAVALVKQKELQK
B17: traf2_out_13_95_1070 (protein)
chain: TRELARRINELADRAEERALALLAAAQAELADDPEAVAVLDEAARLAETRGIRAAIALLREAQAAHPEHREAFDALIAELEEIRRELGREVAKLIKEAEE
B18: traf2_out_6_156_2375 (protein)
chain: MLEKILEEAKKKIEELIKELAKASEEKKIAYISRIAGAVYRALQRMREAGASVEEIKKAVEELKKVAEEKAKEAGLDQDTIDLLLASIDAVGKVALEEAK
B19: traf2_out_17_178_1676 (protein)
chain: TKEEKRKKISELTDKYIDLAEATAARLLALAEAEGFMTPEELAALRAAQRRGNGRLVEALLERAIPRSPRAAEVAALLADYRARSRELAKEIAKALEEYE
B20: traf2_out_6_156_2412 (protein)
chain: MVEEILEKALEKVEELIKELAKASEEKKIAYISKIAGTAYRALQELREAGASLEEIEAFAEEFKKRTEELLKEAGLPEDTINLVLSALNAVFDVAIAEAK
B21: traf2_out_11_155_735 (protein)
chain: EEKQKLIQEMNDKIMELFEEARRRALEIARRAAERHPEHREEIEAAIEESKGFSYRSFILEMIRLFRELGLEEEAEELERLLEETQRKASKIVIETEKKL
B22: traf2_out_17_162_1539 (protein)
chain: SPTEERLEELERRLERLEEELKKLKEKSEKLDELSKEEISDLLVEVSELRREALRLAEELRRLAEETGSPRARELEERAERLAEELQRIANKIYKELEKK
B23: traf2_out_11_155_726 (protein)
chain: SKFKEAQNKIVDFNLEVGDELLKKVEEIIKEIEKEDPEVAKKLREVVEKYKKFSNRSAARAAIDLLREEGYEEYAERLEKALEEAQRKMSKKTQEIEKEL
B24: traf2_out_6_3_2516 (protein)
chain: MEESIRKDAETVLENMGITTAEQLKRLVKAEVNAVKKLVSRKDVDEADLAGAESVLNLTRAMVEVAYEKLPDLTEEQKKEMLALIKEAEELVKKKRKELE
B25: traf2_out_6_3_2520 (protein)
chain: MEESIRRDARTVLENMGITTAEQLKRLVEANVNAVKKLVSRPDVDEADLAGARSVLALTRAMVDVAAETLPDLTPEQVAEMKALIKEAEELVEKKRKELE
B26: traf2_out_18_3_1943 (protein)
chain: KEEELKKISEEIDKIIDEVTARAREELDRLLAEHPELAAEAEALRADLDAGAGPFGILDELARLWERAGAADEAAAARAFLREKRKKLQELVDKYEELRK
B27: traf2_out_13_95_1132 (protein)
chain: SAETAKKIMEIADKMLDEILAILEELLKKAEAAGVGVEEIQKAIHLAEHHSVNEAIHLLRELAKKHPEFKAELEAAIAKIEAIREKAGREVAKILKEAAE
B28: traf2_out_1_27_1022 (protein)
chain: SDEEFTRLIRETDRKIAEVDLEEQKKVVKEALKEAAKWGLGDARMLARTLVASQNDEERQEAIKEASLEAFKELGAPEEVIEELERVFNSIIERKKKVLA
B29: traf2_out_18_167_1872 (protein)
chain: SAELKKKREELTDELVRYSTIRRALLLILEALKRSREEARRLLEEYVEKYPDSEVLREALEVFETKSDEEFRKFLEEKAEELQKEANEKYKELEELEKEE

Biological target: T1, TRAF2, Q12933
Assay: median log2 fold change of GCK-ALFA target abundance (FLAG IP / Myc IP barcode read proportion) (log2 ratio); each designed protein is fused to an ALFA-tag nanobody in HEK293 cells to bring the named protein to FLAG-tagged glucokinase (GCK); Myc marks an untargeted standard; higher = target protein stabilised (more abundant)
Conditions: target protein: 3xFLAG-MCP-GCK-ALFA reporter; HEK293 landing pad (RPLP)
Protocol: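 LABEL-seq trans screen in HEK293 landing-pad cells. Each de novo designed 100-aa effector handle, binding the indicated effector (E3 ligase, DUB or autophagy protein), is fused to a constant NbALFA target handle and induced with 2 ug/mL doxycycline. A FLAG-MCP-GCK-ALFA target and a Myc-MCP standard reporter were transfected, and after 48 h circRNA barcodes were recovered by anti-FLAG and anti-Myc IP and sequenced. The value is the median across barcodes (at least 3 per design) of log2(FLAG/Myc read-proportion ratio), with the two transfection replicates pooled. Negative values mean degradation and positive values mean stabilisation of the target.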

| Binder | median log2 fold change |
| --- | --- |
| B1 | -0.43 |
| B2 | -0.0673 |
| B3 | 0.0558 |
| B4 | -0.861 |
| B5 | -0.841 |
| B6 | -0.0407 |
| B7 | 0.161 |
| B8 | 0.337 |
| B9 | 0.222 |
| B10 | 0.226 |
| B11 | 0.311 |
| B12 | -0.194 |
| B13 | 0.429 |
| B14 | -0.184 |
| B15 | -1.01 |
| B16 | -1.38 |
| B17 | -0.334 |
| B18 | 0.151 |
| B19 | -0.865 |
| B20 | 0.261 |
| B21 | -0.138 |
| B22 | 0.204 |
| B23 | 0.469 |
| B24 | -0.56 |
| B25 | -0.989 |
| B26 | 0.0947 |
| B27 | -0.315 |
| B28 | 0.214 |
| B29 | 0.106 |

Source: the supplement of paper PMC12632987
